Screens as filed in PubChem.
Sampled rows, rich in hits. Any-hit rate of the full collection: about 3%.
HEK293 viab = reduces viability of HEK-293 SNCA reporter cells | 0.12% of 150,000 active | HEK-293-SNCA-luc viability, GF-AFC fluorescence, 24 h | Potency, µM (titrated, usually from 57.1 µM), for inactives: at the top dose activity change, negative = cytotoxicity, most hits filed as cytotoxic;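 further: potency means the concentration at half of the fitted maximal effect; 0% = DMSO-treated cells and -100% = medium-only wells without cells; nearly all actives have a fitted effect of over 30% in size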
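Cytotoxicity counterscreen: after 24 h compound treatment of genome-edited SNCA-luciferase HEK-293 cells, live-cell protease substrate GF-AFC read by fluorescence after 30 min; activity scaled between DMSO (0%) and medium-only (-100%), curves Hill-fitted.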
IP6K1 inh = inhibitors of human IP6K1 | IP6K1 kinase, ADP-Glo luminescence, 2 h; stronger effect = lower value | activity change, % (series mostly up to about 58 µM) | 0.81% of 140,000 active; in the data active means activity change below about -25%; further: on the % scale 0 is the no-effect control and ±100 the full control effect
Target sequence (Q92551 whole entry, looked up): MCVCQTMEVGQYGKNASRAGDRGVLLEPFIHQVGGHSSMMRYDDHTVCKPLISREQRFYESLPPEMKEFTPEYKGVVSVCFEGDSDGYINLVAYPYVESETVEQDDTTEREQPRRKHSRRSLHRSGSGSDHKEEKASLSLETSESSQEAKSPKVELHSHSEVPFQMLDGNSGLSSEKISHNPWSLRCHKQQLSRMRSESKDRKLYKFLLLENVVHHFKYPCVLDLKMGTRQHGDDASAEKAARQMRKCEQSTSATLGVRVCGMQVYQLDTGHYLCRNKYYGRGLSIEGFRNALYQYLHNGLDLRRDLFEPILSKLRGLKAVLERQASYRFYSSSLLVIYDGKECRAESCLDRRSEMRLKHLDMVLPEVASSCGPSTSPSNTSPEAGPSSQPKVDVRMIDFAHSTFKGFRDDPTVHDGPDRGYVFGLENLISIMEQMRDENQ
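ADP-Glo luminescence measures ADP made by human IP6K1 during a 2 h RT reaction with ATP/IP6 (mix at 1.3 mM/130 uM); top library doses 57.5 and 19.1 uM final.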
SNCA expr inh = inhibitors of alpha-synuclein (SNCA) gene expression; HEK-293 SNCA-luciferase knock-in, luminescence, 24 h; Potency, µM (top dose mostly 57.2 µM), for inactives: top-dose activity change, negative = inhibition, most hits filed as inhibitors; 0.17% of 140,000 active; AID 1671194;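 further: potency means the concentration at half of the fitted maximal effect; plate controls were DMSO cells for no effect and cell-free wells for full effect; nearly all actives have a fitted effect of over 45% in size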
KDM5B inh = KDM5B demethylase inhibition; 2.6% of 220,000 active; Potency, µM (titrated, usually from 57.7 µM), usual class: inhibitors; KDM5B demethylase, FDH-coupled NADH fluorescence (FDH is formaldehyde dehydrogenase); further: potency means the concentration at half of the fitted maximal effect; 0% is about no effect; nearly all actives have a fitted effect of over 70% in size
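Here, H3K4me3 peptide (12.5 µM in substrate mix) is demethylated by KDM5BΔAP, 200 nM final, after 10 min compound exposure. Formaldehyde product is coupled through FDH (0.25 U/mL in mix) to NADH fluorescence; 30-min ΔRFU feeds dose-response curves.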
* marks the source's active call; other numbers are inactive results; i = inactive; ? = inconclusive; . = no result shown; ! = not confirmed by another sample; [ ] = dose if it differs, or a comment. Unless noted, the call rests on the fitted dose curve; in most records, active means well fitted curve in the direction sought with a large enough effect; inconclusive means small, poorly fitted or top-dose-only effect, or another doubt; inactive means no such curve, though single readings can be large; an effect the other way counts as inactive or inconclusive.

SMILES | HEK293 viab | IP6K1 inh | SNCA expr inh | KDM5B inh
CSc1ccc(-c2nc(CN3CCOC(CCO)C3)c(C)o2)cc1 (stereo not drawn) | -21.5% | 8.9 | 9.9% | 15.8µM*
COc1cc(-c2onc(C)c2C(=O)NC2Cc3ccccc3C2)cc(OC)c1OC | -4.6% | 15.9 | 5.2% | 31.6µM*
Cc1noc(-c2cn(C3CCCN(C(=O)c4cccc5[nH]ccc45)C3)nn2)n1 (stereo not drawn) | -2.3% | 1.1 | 85.7% | 20µM*
Cc1cc2cc(-c3c(C)noc3C)nc(-c3cccc([S+](C)(=O)[O-])c3)c2o1 | -19.5%[87.6 µM] | -10.5 | 83.2%[87.6 µM] | 31.6µM*
O=C(CCc1ccccc1)NC1CCN(c2nnc3ccccn23)CC1 | 3.9% | 20.3 | 14.6% | 25.1µM*
CN(C)CCN(C)C(=O)c1ccc(-c2ncc3cnc(-c4ccccc4)cn23)cc1 | 5.4%[87.6 µM] | -12.4 | -6.1%[87.6 µM] | 31.6µM*
CCCNc1cc(N2CCC(CCC(=O)NCC3CC3)CC2)ncn1 | 6.4% | 13.3 | ? | i
N#Cc1nc(-c2ccc(S(=O)(=O)N3CCCC3)cc2)oc1NCCCn1ccnc1 | . | . | . | i
CC(C)n1cc(-c2cc(C(=O)N3CCC(C)(C)C3)c3ccc(F)cc3n2)cn1 | -13.4% | 7.7 | 18.1% | 31.6µM*
Cc1ccccc1OCC(=O)N1CCc2c(nc3cc(-c4ccccc4Cl)[nH]n3c2=O)C1 | 1.6% | 28.1 | 3.1% | i
O=C(NCc1ccc(N2CCOCC2)cc1)c1cccnc1N1CC2CC(C1)[C@H]1CCCC(=O)N1C2 (stereo partly drawn) | 11.7% | -1.3 | ? | ?
O=C(c1ccoc1)N1CCCN(c2nnc3ccc(Cl)cn23)CC1 | 5.9% | 9.7 | 47.0% | ?
CCC1(CC)CCN(C(=O)CC2COc3ccc(C(=O)N(C)C)cc3N2C)C1 (stereo not drawn) | -4.4% | 11.3 | -26.2% | i
Fc1ccc2nc([C@H]3CCN(Cc4ccc(F)c(F)c4)C3)[nH]c2c1 | -22.2%[87.6 µM] | 4.3 | -14.5%[87.6 µM] | i
COCCNc1ncc(-c2ccc(O)c(OC)c2)c2c1OCC2 | -0.5%[87.6 µM] | 28.3 | 63.5%[87.6 µM] | 35.5µM*
CN1CCN(c2cc(=O)c3ccnc(NCc4ccccc4)c3o2)CC1 | -2.1%[87.6 µM] | -14.9 | 24.6%[87.6 µM] | 39.8µM*
Cc1ccc2c(C(=O)N3CCN(C4CCCCC4)CC3)cc(NC(=O)C3CCC3)cc2n1 | -2.8% | 6.9 | -15.7% | 25.1µM*
CCCNc1cc(N2CCC(CCC(=O)NCc3ccccc3Cl)CC2)ncn1 | -7.3% | 21.9 | 2.82µM* | i
O=C(Nc1ccc(=O)n2c1[C@@H]1C[C@@H](CN(C(=O)Nc3ccc(F)cc3)C1)C2)NC1CCCCC1 | -7.7% | 6.2 | -19.4% | 20µM*
O=C(NC1CCN(c2cc(-c3cccs3)[nH]n2)C1)c1cccc(OC(F)(F)F)c1 (stereo not drawn) | -1.4% | 3.9 | -24.3% | 5.01µM*
CCOC(=O)CCNC(=O)N1CCc2c(nc(-c3ccccc3)[nH]c2=O)C1 | 5.2% | 34.3 | 0.2% | i
CC1(COc2ccccc2)COc2ccc(C(=O)NCc3cccs3)cc2N1 (stereo not drawn) | -1.1%[87.6 µM] | 13.2 | 9.0%[87.6 µM] | 31.6µM*
Cc1c(Cl)cccc1NC(=O)c1cc2n(n1)CC(c1ccc(Cl)cc1)OC2 (stereo not drawn) | 9.9% | -3.6 | 7.3% | 25.1µM*
COc1ccc(-c2cc(=O)n3c4ccccc4n(Cc4cccc(F)c4)c3n2)cc1 | . | . | . | i
CCN1C(C(=O)c2ccccc2)=C(OC(=O)c2ccco2)c2ccccc2S1(=O)=O | . | . | . | i
SMILES | HEK293 viab | IP6K1 inh | SNCA expr inh | KDM5B inh
Cc1cccc(NC(=O)c2ccc3[nH]c(C)c(C)c3c2)c1C | . | . | . | i
COc1cc(CC(=O)Nc2cc(S(=O)(=O)N3CCCCC3)ccc2C)cc(OC)c1OC | . | . | . | i
Cc1noc([C@@H]2CN(Cc3ccncc3)C[C@H]2CO)n1 | 2.7% | -12.5 | -0.8% | 28.2µM*
Cn1c(Cn2cccn2)nnc1C1CC(NC(=O)c2sccc2N)C1 (stereo not drawn) | -9.6% | 3.1 | 13.5% | 15.8µM*!
COc1ccc(NC(=O)O[C@@H]2CO[C@H]3[C@@H]2OC[C@@H]3Nc2nccc(-c3cccs3)n2)cc1 | -0.8% | -13.0 | 35.0% | i
S=C(N/N=C1/CC2C=CCC12)NC1CCCCC1 (stereo not drawn) | . | . | . | i
COc1ccc(C(=O)NCCn2ccn3nc(-c4ccc(C)c(C)c4)cc3c2=O)cc1 | -14.1% | -2.0 | 63.0% | 17.8µM*
COc1ccc(NC(=O)CCc2ccnc(N3CCCC3)c2)c(C)c1 | -13.8% | -17.4 | 7.9% | 25.1µM*
CC(NC(=O)NOCc1ccccc1)c1ccc(NC(=O)C2CC2)cc1 (stereo not drawn) | . | . | . | i
